# Source: PubChem BioAssay
# Shown are actives, neighbours in structure and some others; about 6.1% of the full set was active somewhere.
# PK Bst: modulators of Bacillus stearothermophilus pyruvate kinase | purified pyruvate kinase, luminescence ATP production; ribose 5-phosphate activator present at AC10 | Potency, µM | actives 1.2% (n = 51,000) | AID 361; in the data active = potency below about 11 µM; inconclusive = mostly about 12 µM to 25 µM;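 the screen sought inhibitors and activators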;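 also: scaled between full activation by ribose 5 phosphate and full inhibition by luteolin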
# HEK293 cAMP cs: parental HEK293 cAMP activation (counter-screen); actives 2.5% (n = 73,000); parental HEK293 CNG cAMP sensor, membrane potential fluorescence; Potency, µM (titrated, usually from 57.1 µM), without a hit: at the top dose activation, hits mostly activators; AID 938; also: % of control where 0% means no effect; nearly all actives have a fitted effect of over 55% in size
#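 Counterscreen for endogenous-receptor signalling: CNG-channel HEK 293 cells report cAMP rise by membrane depolarization. After 60 min dye equilibration with 100 uM RO 20-1724, compounds incubated 30 min before bottom-read fluorescence at 590 nm.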
# TSHR agonist: activates the human thyroid stimulating hormone receptor | P16473 | HEK293-CNG-TSHR cells (CNG channel as cAMP sensor), membrane potential dye, cAMP | Potency, µM (top dose mostly 57.1 µM), without a hit: at the highest dose activation, hits mostly activators | actives 0.48% (n = 73,000) | AID 926; active = well fitted activation curve with a large enough effect in the main read-out, with a control signal flat, not every such curve was filed as active; inconclusive = small, poorly fitted or top-dose-only effect, or a change in a side signal; inactive = no such curve, though single readings can be large or run the other way; % of control where 0% means no effect;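 also: the control signal comes from parental cells without the receptor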
# Target sequence (P16473 whole entry, looked up): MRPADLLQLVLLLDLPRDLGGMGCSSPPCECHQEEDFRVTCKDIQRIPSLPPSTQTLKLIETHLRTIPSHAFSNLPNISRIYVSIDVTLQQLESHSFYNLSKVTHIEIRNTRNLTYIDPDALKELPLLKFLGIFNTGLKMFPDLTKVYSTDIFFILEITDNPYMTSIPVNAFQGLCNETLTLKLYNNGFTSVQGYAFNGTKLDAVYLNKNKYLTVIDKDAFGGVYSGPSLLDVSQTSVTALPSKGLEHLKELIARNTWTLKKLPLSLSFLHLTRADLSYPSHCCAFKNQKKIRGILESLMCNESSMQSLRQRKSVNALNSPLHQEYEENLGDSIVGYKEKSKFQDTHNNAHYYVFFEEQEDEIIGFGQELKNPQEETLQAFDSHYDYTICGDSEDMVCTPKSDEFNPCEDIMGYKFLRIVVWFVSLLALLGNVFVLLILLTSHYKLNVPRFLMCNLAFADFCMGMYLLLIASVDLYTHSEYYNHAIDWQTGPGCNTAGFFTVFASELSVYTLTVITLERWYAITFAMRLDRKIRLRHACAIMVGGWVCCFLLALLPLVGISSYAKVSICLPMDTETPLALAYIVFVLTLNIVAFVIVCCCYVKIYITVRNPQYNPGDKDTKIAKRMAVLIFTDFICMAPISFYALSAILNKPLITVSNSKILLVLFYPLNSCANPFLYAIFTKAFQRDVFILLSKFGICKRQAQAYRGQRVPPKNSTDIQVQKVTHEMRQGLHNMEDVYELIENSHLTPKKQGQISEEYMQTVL
#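 cAMP rise detected as CNG-channel membrane depolarization by fluorescent dye (emission 590 nm), 30 min after compound, following 60 min dye loading containing 100 uM RO 20-1724 at room temperature. Cells: TSHR/CNG HEK 293, with parental CNG HEK 293 as control.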
# FLuc inh: inhibitors of firefly luciferase; P08659; purified firefly luciferase, luminescence, 8 min; Potency, µM (doses to about 57.1 µM), without a hit: at the top dose activity change, negative = inhibition, most hits filed as inhibitors; actives 2.2% (n = 72,000); also: % is scaled to controls: 0 for no effect and ±100 for the full control effect; nearly all actives have a fitted effect of over 40% in size
#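 Compounds were tested as concentration series (qHTS) against purified P. pyralis luciferase with luciferin and 10 uM ATP in 50 mM imidazole pH 7.2, 50 mM KCl, 7 mM MgCl2, 0.01% Tween 20, 0.05% BSA. Luminescence was read after 8 min at ambient temperature.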
# ERK AVP block: inhibitors of vasopressin-stimulated ERK signaling pathway; HEK293-V1b, vasopressin-stimulated pERK AlphaScreen; Potency, µM (series often up to 57.5 µM), inactives show top-dose activity, negative = inhibition, actives largely listed as inhibitors; actives 0.99% (n = 72,000); also: % is scaled to controls: 0 for no effect and ±100 for the full control effect; nearly all actives have a fitted effect of over 55% in size
#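 qHTS, compounds titrated on V1b-expressing HEK293 cells. Preincubation 30 min at 37C, vasopressin 25 nM for 5 min, lysis 10 min, bead incubation 5 hr at room temperature.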
# GBA mod: modulators of human glucocerebrosidase; Potency, µM; P04062; actives 1.1% (n = 48,000); purified enzyme, resorufin glucoside fluorescence (screen aimed at inhibitors), 20 min; in the data active = potency below about 15 µM; inconclusive = mostly about 16 µM to 33 µM;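 also: the screen sought inhibitors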
#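 Wild-type enzyme at 0.2 nM final in 50mM citric acid/KH2PO4, 10mM sodium taurocholate, 0.01% tween-20, pH 5.9, with resorufin beta-D-glucopyranoside at 30 uM final. Compounds titrated, 20 min at RT, red fluorescence read; AC50 from titration.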
# * = called active by the depositor; i = inactive; ? = inconclusive; nt = no result given; ! = not confirmed by another sample; [ ] = remark or other dose. Unless noted, calls follow the shape of the dose curve; as a rule, active = well fitted curve in the direction sought with a large enough effect; inconclusive = small, poorly fitted or top-dose-only effect, or another doubt; inactive = no such curve, though single readings can be large; an effect the other way counts as inactive or inconclusive. Potency is read from the fitted curve at half-maximal effect.
SMILES,PK Bst,HEK293 cAMP cs,TSHR agonist,FLuc inh,ERK AVP block,GBA mod
Cc1ccc(N(CC(=O)N2CC(=O)Nc3ccccc32)S(=O)(=O)c2ccc3c(c2)OCCO3)cc1,>57,10%,7.9µM*,-1%,0%,i
CC1=CC(=O)C2C(C)(C)CCC[C@@]2(C)[C@@]1(O)CCc1ccoc1 (stereo not given in full),nt,nt,nt,nt,-2%,nt
c1ccc2c(c1)Cc1cc3ccccc3nc1-2,nt,20µM*,?,nt,13µM*,nt
NC(=O)c1ccsc1NC(=O)CSc1ccccc1F,>11,16%,11%,-6%,?,>77
CCOc1ccc(C(=O)Nc2ccc(Cl)cn2)cc1Cl,nt,25%,2%,25µM*,8%,>77
COC(=O)N1CCC2(CCCN(C(=O)Nc3cccc(F)c3)C2)CC1,nt,-4%,1%,1%[11.4 µM],28%,nt
CN[C@H](CC(=O)O)C(=O)O,nt,0%,0.79µM*!,0%,19%,nt
OCC(CO)(CBr)CBr,nt,-28%,?,nt,-10%,nt
Nc1ccccc1C(=O)/C=C\c1ccc2c(c1)OCO2,nt,24%[11.4 µM],4%[11.4 µM],3.2µM*,14%[11.5 µM],nt
COc1ccc(COC(=O)N/N=C2/C[C@@H](O)[C@@H](O)[C@@H]3[C@@H]4C(=O)N(Cc5ccccc5)C(=O)[C@H]4CC[C@@H]23)cc1,nt,-1%[11.4 µM],-3%[11.4 µM],0%[11.4 µM],5%[11.5 µM],nt
CCCCCCCCCCCCCCCC(=O)NC[C@@H](COP(=O)([O-])OCC[N+](C)(C)C)OCC,nt,20%,nt,3%,?,nt
CCN(CC)[C@@H](C)C(=O)N1c2ccccc2Sc2ccccc21,nt,28%,nt,1%,nt,nt
Cc1ccc(CN(Cc2cc3cc(C)ccc3[nH]c2=O)C(=O)N2CCOCC2)cc1,>57,17%,16%,1%,-1%,>77
COc1ccc2oc(C(=O)CCC(=O)O)c(N)c2c1,nt,5%,3%,0%,nt,nt
CCCCNc1nc(SC)nc2nc[nH]c12,nt,-3%[11.4 µM],-10%[11.4 µM],-1%[11.4 µM],-14%[11.5 µM],nt
Cc1cccc(N2CCN(C(=O)CCNS(=O)(=O)c3ccc4c(c3)CCC(=O)N4)CC2)c1C,>57,8%,28%,-1%,25µM*,nt
COC(=O)c1cc(COc2ccc3oc(C)c(C(=O)OC)c3c2)c(C)o1,nt,16µM*,?,-1%,-9%,nt
Nc1nc(Nc2cccc3ccccc23)nc(C2CCCC2=O)n1 (stereo not given),nt,17%,7%,-1%,19%,1.5*
CC(C)[C@@H](CC(=O)N[C@@H]1CCNC[C@H]1C(=O)N[C@H](CC(=O)N[C@@H](CCC(=O)O)CC(=O)O)Cc1c[nH]c2ccccc12)NC(=O)C[C@H](CO)NC(=O)[C@@H]1CCCC[C@H]1N,nt,15%,8%,nt,nt,nt
O=S(=O)(c1ccccc1)N1CCC[C@@]2(CCN(Cc3ccccc3)C2)C1,nt,?,?,1%[11.4 µM],5%,nt
Cn1nnnc1SCC(=O)Nc1ccccc1N1CCOCC1,>57,8%,-3%,-40%,5%,>77
O=C(O)c1cc(-c2cccs2)nc2cc3c(cc12)OCCO3,nt,1%,-3%,16µM*,nt,nt
COCC(=O)NCc1ccc2c(c1)OCO2,nt,13%,-6%,1%,-10%,nt
O=c1c(-c2cccs2)nc2cncnc2n1Cc1ccc(F)cc1,nt,-1%,-10%,-2%[11.4 µM],10%,nt
O=C(COC(=O)c1cccnc1)c1ccc(Cl)cc1,nt,-1%,1%,16µM*,-1%,>77
CCOC(=O)C1CCN(S(=O)(=O)c2cccc(-c3cn4ccccc4n3)c2)CC1,>57,28%,nt,-2%,?,>77
Cc1ccc(S(=O)(=O)N[C@H]2COC(=O)[C@H](C)COC(=O)[C@H](C)NC(=O)C/C=C\[C@H]2C)cc1,nt,-2%[11.4 µM],3%[11.4 µM],0%[11.4 µM],0%[11.5 µM],nt
O=C(NCc1ccc2c(c1)OCO2)C(c1ccco1)N(C(=O)c1csnn1)c1ccccc1 (stereo not given),>57,7%,3.2µM*,1%,-1%,>77
CCC/C=C(\CCC)C(NC(=O)c1cccs1)c1ccc(C(=O)OC)cc1 (stereo not given),nt,13µM*,?,nt,29%,nt
C=CCNc1ncnc2ccccc12,>57,5%,1%,-1%,-1%,>77
